Measurements taken from publication PMC12820563, “FoxP3 forms a head-to-head dimer in vivo and stabilizes its multimerization on adjacent microsatellites”.
Whole data set: some 16,000 sequences, median “rpm ratio (pull-down/input)” near 0.5, cut for the highest 2% near 5.5. For the sample, the highest values were picked, then their nearest neighbours and some sequences at random.

What follows are sequences tested against T1, MBP-FoxP3dN (Mus musculus, UniProt Q99JB6 188-423) (assay: PD-seq (MBP pull-down with sequencing); 20 mM Tris-HCl pH 7.5, 100 mM NaCl, 1.5 mM MgCl2, 0.4 uM protein, 0.1 uM dsDNA library, 30 min, room temperature, amylose pull-down; high values mean tight binding). Conditions: protein: recombinant; tags: His6-MBP; chain copies: 2; dsDNA, one strand shown.
T1 sequence: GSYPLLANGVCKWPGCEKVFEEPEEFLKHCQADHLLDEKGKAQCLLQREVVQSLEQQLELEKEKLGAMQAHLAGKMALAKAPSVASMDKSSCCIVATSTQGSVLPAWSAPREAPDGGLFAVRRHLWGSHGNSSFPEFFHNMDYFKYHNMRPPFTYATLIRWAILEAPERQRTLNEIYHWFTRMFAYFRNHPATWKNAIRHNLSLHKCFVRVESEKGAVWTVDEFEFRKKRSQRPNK
How it was run: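 Binding is the reads-per-million enrichment of pull-down relative to input, pooled across replicates. For this, 0.4 µM His6-MBP-tagged mouse FoxP3 or FoxP1 fragment lacking the N-terminus, made in E. coli, was incubated with 0.1 µM Klenow-filled double-stranded degenerate DNA library for 30 min at room temperature in Tris pH 7.5 buffer with NaCl and MgCl2. Complexes bound to amylose resin were washed three times before proteinase K released the DNA for PCR barcoding and Illumina sequencing.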

Sequence | binding signal
GATGATTGTTCTCCCAGCTGATGAATTTCGCATTTCGAGTAAACAAATTTTCCTAATCTTTCTGTTCAAGCGCCATCTAC | 6.94 RPM ratio (pull-down/input)
GATGATTGTTCTCCCAGCTGATGAATTTTGTGTTTCGAGTAAACAAATTTTCCTAATCTTTCTGTTCAAGCGCCATCTAC | 5.3 RPM ratio (pull-down/input)
GATGATTGTTCTCCCAGCTGATGAATTGTAGCCGTCGAGTAAACAAATTTTCCTAATCTTTCTGTTCAAGCGCCATCTAC | 0.622 RPM ratio (pull-down/input)
GATGATTGTTCTCCCAGCTGATGAATTAGCCGACTCGAGTAAACAAATTTTCCTAATCTTTCTGTTCAAGCGCCATCTAC | 0.205 RPM ratio (pull-down/input)
GATGATTGTTCTCCCAGCTGATGAATTTCTCGTCTCGAGTAAACAAATTTTCCTAATCTTTCTGTTCAAGCGCCATCTAC | 0.277 RPM ratio (pull-down/input)
GATGATTGTTCTCCCAGCTGATGAATTTTTTGCATCGAGTAAACAAATTTTCCTAATCTTTCTGTTCAAGCGCCATCTAC | 1.37 RPM ratio (pull-down/input)
GATGATTGTTCTCCCAGCTGATGAATTGAGCGCATCGAGTAAACAAATTTTCCTAATCTTTCTGTTCAAGCGCCATCTAC | 1.34 RPM ratio (pull-down/input)
GATGATTGTTCTCCCAGCTGATGAATTTTTGCGTTCGAGTAAACAAATTTTCCTAATCTTTCTGTTCAAGCGCCATCTAC | 2.04 RPM ratio (pull-down/input)
GATGATTGTTCTCCCAGCTGATGAATTGGGCATTTCGAGTAAACAAATTTTCCTAATCTTTCTGTTCAAGCGCCATCTAC | 5.5 RPM ratio (pull-down/input)
GATGATTGTTCTCCCAGCTGATGAATTCGTCGTATCGAGTAAACAAATTTTCCTAATCTTTCTGTTCAAGCGCCATCTAC | 1.17 RPM ratio (pull-down/input)
GATGATTGTTCTCCCAGCTGATGAATTGTGCCACTCGAGTAAACAAATTTTCCTAATCTTTCTGTTCAAGCGCCATCTAC | 6.84 RPM ratio (pull-down/input)
GATGATTGTTCTCCCAGCTGATGAATTGAGGCCGTCGAGTAAACAAATTTTCCTAATCTTTCTGTTCAAGCGCCATCTAC | 0.905 RPM ratio (pull-down/input)
GATGATTGTTCTCCCAGCTGATGAATTTTTTTTCTCGAGTAAACAAATTTTCCTAATCTTTCTGTTCAAGCGCCATCTAC | 0.267 RPM ratio (pull-down/input)
GATGATTGTTCTCCCAGCTGATGAATTCAGATGTTCGAGTAAACAAATTTTCCTAATCTTTCTGTTCAAGCGCCATCTAC | 1.06 RPM ratio (pull-down/input)
GATGATTGTTCTCCCAGCTGATGAATTCTTTTGATCGAGTAAACAAATTTTCCTAATCTTTCTGTTCAAGCGCCATCTAC | 0.285 RPM ratio (pull-down/input)
GATGATTGTTCTCCCAGCTGATGAATTGAATATGTCGAGTAAACAAATTTTCCTAATCTTTCTGTTCAAGCGCCATCTAC | 0.689 RPM ratio (pull-down/input)

Sequence | binding signal
GATGATTGTTCTCCCAGCTGATGAATTATCAGAGTCGAGTAAACAAATTTTCCTAATCTTTCTGTTCAAGCGCCATCTAC | 0.249 RPM ratio (pull-down/input)
GATGATTGTTCTCCCAGCTGATGAATTGAATAGCTCGAGTAAACAAATTTTCCTAATCTTTCTGTTCAAGCGCCATCTAC | 0.346 RPM ratio (pull-down/input)
GATGATTGTTCTCCCAGCTGATGAATTGTTATATTCGAGTAAACAAATTTTCCTAATCTTTCTGTTCAAGCGCCATCTAC | 1.27 RPM ratio (pull-down/input)
GATGATTGTTCTCCCAGCTGATGAATTCCTGCATTCGAGTAAACAAATTTTCCTAATCTTTCTGTTCAAGCGCCATCTAC | 5.61 RPM ratio (pull-down/input)
GATGATTGTTCTCCCAGCTGATGAATTCTTCGACTCGAGTAAACAAATTTTCCTAATCTTTCTGTTCAAGCGCCATCTAC | 0.239 RPM ratio (pull-down/input)
GATGATTGTTCTCCCAGCTGATGAATTCACGCTTTCGAGTAAACAAATTTTCCTAATCTTTCTGTTCAAGCGCCATCTAC | 1.11 RPM ratio (pull-down/input)
GATGATTGTTCTCCCAGCTGATGAATTTTTGTTCTCGAGTAAACAAATTTTCCTAATCTTTCTGTTCAAGCGCCATCTAC | 0.494 RPM ratio (pull-down/input)
GATGATTGTTCTCCCAGCTGATGAATTTTTGTTGTCGAGTAAACAAATTTTCCTAATCTTTCTGTTCAAGCGCCATCTAC | 3.24 RPM ratio (pull-down/input)
GATGATTGTTCTCCCAGCTGATGAATTCTCCCACTCGAGTAAACAAATTTTCCTAATCTTTCTGTTCAAGCGCCATCTAC | 0.246 RPM ratio (pull-down/input)
GATGATTGTTCTCCCAGCTGATGAATTTCTGTGGTCGAGTAAACAAATTTTCCTAATCTTTCTGTTCAAGCGCCATCTAC | 0.335 RPM ratio (pull-down/input)
GATGATTGTTCTCCCAGCTGATGAATTCAAGTGTTCGAGTAAACAAATTTTCCTAATCTTTCTGTTCAAGCGCCATCTAC | 0.65 RPM ratio (pull-down/input)
GATGATTGTTCTCCCAGCTGATGAATTCTAGCCTTCGAGTAAACAAATTTTCCTAATCTTTCTGTTCAAGCGCCATCTAC | 1.89 RPM ratio (pull-down/input)
GATGATTGTTCTCCCAGCTGATGAATTTTTGTAGTCGAGTAAACAAATTTTCCTAATCTTTCTGTTCAAGCGCCATCTAC | 0.53 RPM ratio (pull-down/input)
GATGATTGTTCTCCCAGCTGATGAATTCGTGCCATCGAGTAAACAAATTTTCCTAATCTTTCTGTTCAAGCGCCATCTAC | 2.18 RPM ratio (pull-down/input)
GATGATTGTTCTCCCAGCTGATGAATTTTATTTATCGAGTAAACAAATTTTCCTAATCTTTCTGTTCAAGCGCCATCTAC | 6.95 RPM ratio (pull-down/input)
